Here are results for two molecules from PubChem BioAssay (EPA / NIEHS).

The nature of experiment [1]: Tanguay_ZF_120hpf_MUSC: Oregon State University Tanguay Lab 120 Hour Post-fertilization zebrafish Assay for Muscle Malformation (AID 2284401). The procedure, abridged:
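Scored as a binary brightfield endpoint at 120 hpf, fitted versus DMSO. Single dechorionated wild-type (Tropical 5D) zebrafish embryos per well, statically exposed at 28C from 6 hpf onward with final DMSO 0.64%.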

Experiment [2] can be described thus: CCTE_Shafer_MEA_dev_firing_rate_mean: CCTE's Neural Network Formation Assay for Mean Firing Rate, Shafer Lab (AID 2284031).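 Note: curve fitted for loss of firing so AC50 reflects decreased mean firing rate.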 In outline: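 Read-out: spike count/recording length, averaged over active electrodes, then AUC across days 5, 7, 9, 12. Rat cortical cultures on MEA; continuous 12-day exposure, media and treatment renewed DIV 5, 9; DMSO baseline.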
Experiment [3] can be described thus: CCTE_Shafer_MEA_dev_per_burst_spike_percent: CCTE's Neural Network Formation Assay for Percent of Spikes in a Burst, Shafer Lab (AID 2284032).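 Note: fitted as a decrease in burst spike percentage below DMSO baseline.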 In outline:
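Value is trapezoidal AUC over recordings on days 5, 7, 9 and 12 of the well-mean fraction of spikes falling in single-electrode bursts; rat cortical cultures exposed continuously from plating, treatment renewed DIV 5 and 9, fitted downward against DMSO.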

Experiment [4] can be described thus: CCTE_Shafer_MEA_dev_active_electrodes_number: CCTE's Neural Network Formation Assay for Number of Active Electrodes, Shafer Lab (AID 2284040; active = hit-call score of the fitted dose curve at least 0.9, where 1 is the maximum;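 note: potency for loss of active electrodes versus DMSO so lower counts are hits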). In outline: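 Developing rat cortical networks on MEAs, exposed DIV 0–12. Value is the AUC of active-electrode counts (≥5 spikes/min) from days 5, 7, 9, 12, relative to DMSO.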
A short description of experiment [5]: CCTE_Shafer_MEA_dev_burst_rate: CCTE's Neural Network Formation Assay for Burst Rate, Shafer Lab (AID 2284042).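 Note: potency for loss of burst rate below DMSO control.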 In outline: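 Cells plated, treated day 0; recorded DIV 5, 7, 9, 12; fed and re-treated DIV 5, 9. Endpoint: bursts per recording time, active-electrode well mean, trapezoidal AUC, fitted in decreasing direction against DMSO baseline.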
Experiment [6] in a line: CCTE_Shafer_MEA_dev_per_burst_interspike_interval: CCTE's Neural Network Formation Assay for Burst Interspike Interval, Shafer Lab (AID 2284044).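 Note: potency for a decrease of within-burst interspike interval below DMSO level.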 In outline: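 Readout is the average time between spikes inside single-electrode bursts, taken as a well mean across bursting electrodes. Cortical neurons from rat developed networks on MEA plates under continuous 12-day exposure; recordings on days 5, 7, 9 and 12 were integrated by trapezoidal AUC.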

Experiment [7] can be described thus: CCTE_Shafer_MEA_dev_burst_duration_mean: CCTE's Neural Network Formation Assay for Mean Burst Duration, Shafer Lab (AID 2284045).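 Note: curve fitted for loss meaning shorter burst duration than DMSO.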 In outline:
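Network-formation assay in primary rat cortical neurons; treatment spans twelve days of development. Mean burst duration per well is integrated by trapezoidal AUC and fitted in the loss-of-signal direction against DMSO baseline.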

Experiment [8] in a line: CCTE_Shafer_MEA_dev_interburst_interval_mean: CCTE's Neural Network Formation Assay for Mean Interburst Interval, Shafer Lab (AID 2284046).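 Note: well-mean interburst interval of bursting electrodes as AUC over four recording days; curve fitted for decrease in interburst interval relative to DMSO.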 The procedure, abridged:
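Developing rat cortical networks on 48-well MEAs receive compound from the day of plating. Burst intervals from each active electrode are averaged per well, and AUC over the recording days is fitted in the negative direction against DMSO.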

Experiment [9] in a line: CCTE_Shafer_MEA_dev_inter_network_spike_interval_mean: CCTE's Neural Network Formation Assay for Mean Inter-network Spike Interval, Shafer Lab (AID 2284047).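 Note: potency for a decrease in mean inter-network spike interval below DMSO.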 The procedure, abridged: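 Rat cortical cultures, 1.5 x 10^5 cells/well on 48-well MEA plates; continuous exposure days 0–12, medium and compound refreshed DIV 5, 9. Mean time between consecutive network-spike peaks; AUC across DIV 5/7/9/12; DMSO baseline, negative fitting direction.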

Experiment [10] in a line: CCTE_Shafer_MEA_dev_network_spike_number: CCTE's Neural Network Formation Assay for Number of Network Spikes, Shafer Lab (AID 2284048).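 Note: fit as a loss of signal meaning fewer network spikes than DMSO.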 The procedure, abridged:
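Extracellular recordings from 16-electrode wells track network formation in rat cortical cultures under continuous treatment from plating. The endpoint is network spike number, expressed as AUC across DIV 5–12 relative to DMSO vehicle.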

Experiment [11] in a line: CCTE_Shafer_MEA_dev_spike_duration_mean: CCTE's Neural Network Formation Assay for Mean Spike Duration, Shafer Lab (AID 2284051).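 Note: mean network spike duration pooled as area under curve over DIV 5 to 12 recordings; potency for a decrease in mean network spike duration versus DMSO.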 The procedure, abridged:
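Readout is the average length of network spikes, clustered firing across electrodes, summed over DIV 5, 7, 9 and 12 as area under the curve. Neurons from rat cortex developed networks on MEA plates under continuous 12-day exposure.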

Experiment [12] is described as follows: CCTE_Shafer_MEA_dev_network_spike_duration_std: CCTE's Neural Network Formation Assay for Standard Deviation of Network Spike Duration, Shafer Lab (AID 2284052).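 Note: area under curve of spike duration SD across recording days 5 to 12; hits are decreases in network spike duration SD versus DMSO vehicle.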 In outline:
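Read-out is the trapezoidal area-under-the-curve across recordings made on days 5, 7, 9 and 12, fitted in the negative direction against DMSO baseline. Neurons were primary rat cortical cells treated from day 0, with treatment renewed at each feed.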

A short description of experiment [13]: CCTE_Shafer_MEA_dev_per_network_spike_spike_number_mean: CCTE's Neural Network Formation Assay for Mean Number of Spikes in a Network Spike, Shafer Lab (AID 2284053). The procedure, abridged: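 Continuous twelve-day exposure of developing rat cortical networks grown over 16 microelectrodes per well; spontaneous firing is captured at four time points, and the per-network-spike spike number is integrated over development by trapezoidal AUC.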

A short description of experiment [14]: CCTE_Shafer_MEA_dev_per_network_spike_spike_percent: CCTE's Neural Network Formation Assay for Percent of Spikes in a Network Spike, Shafer Lab (AID 2284054). The procedure, abridged:
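Developing networks of rat cortical neurons are dosed at day 0 and recorded extracellularly four times up to day 12. The endpoint is the area under the curve of percent spikes in network spikes, fitted in the negative direction relative to DMSO.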

Experiment [15] in a line: CCTE_Shafer_MEA_dev_LDH: CCTE's Lactate Dehydrogenase Assay for Cytotoxicity in the Neural Network Formation Assay, Shafer Lab (AID 2284068; active = hit-call score of the fitted dose curve at least 0.9, where 1 is the maximum;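 note: exposure for twelve days from plating with re-dosing on DIV 5 and 9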). In outline:
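Cytotoxicity companion to network-formation recordings: rat cortical neurons received compound over 12 days of development, re-dosed at DIV 5 and 9 feeds. Viability was inferred from LDH enzyme activity relative to DMSO.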

Experiment [16] in a line: CCTE_Shafer_MEA_dev_AB: CCTE's Alamar Blue Assay for Cytotoxicity in the Neural Network Formation Assay, Shafer Lab (AID 2284083; active = hit-call score of the fitted dose curve at least 0.9, where 1 is the maximum;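 note: resazurin reduction fluorescence as viability of cultured neurons; twelve days of exposure from plating with re-dosing on DIV 5 and 9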). In outline:
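Fluorescent resazurin reduction serves as the viability read-out, with DMSO as negative control and baseline. Cells were primary rat cortical neurons grown on MEA plates and dosed from day 0 to day 12, treatment renewed on DIV 5 and 9.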
(In general: Alamar Blue is a resazurin reagent that responds to reducing activity.)

Experiment [17] is described as follows: CCTE_Shafer_MEA_dev_mutual_information_norm: CCTE's Neural Network Formation Assay for Mutual Information Normalization, Shafer Lab (AID 2284091).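 Note: mutual information between electrodes summarised as area under curve across four recording days; potency is for a decrease in mutual information relative to DMSO.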 The procedure, abridged:
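Exposure of primary rat cortical neurons began at plating and ran to DIV 12, with full media and treatment renewal after DIV 5 and 9 recordings. Mutual information AUC (DIV 5–12) was analysed for loss versus DMSO.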

A short description of experiment [18]: CCTE_Shafer_MEA_dev_correlation_coefficient_mean: CCTE's Neural Network Formation Assay for Mean Correlation Coefficient, Shafer Lab (AID 2284093).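 Note: well mean pairwise spike train correlation integrated as AUC over recording days 5 to 12; potency fitted for loss of correlation relative to DMSO vehicle wells.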 In outline:
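Read-out: well-mean correlation coefficient of spike trains between electrode pairs, collapsed over four recording days as trapezoidal area-under-the-curve. Developing rat cortical neuron networks grown on MEAs received test chemical continuously from plating.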

Experiment [19] can be described thus: CCTE_Mundy_HCI_Cortical_Synap_Neur_Matur_NeuriteSpotCountPerNeuriteLength: CCTE's Synaptogenesis and Neurite Maturation Assay in rat cortical cells for Neurite Spot Count per Neurite Length, Mundy Lab (AID 2284210). The procedure, abridged:
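Neurite-associated synapse density (synaptophysin puncta per unit neurite length) is measured by fluorescence high-content imaging in rat cortical cultures treated from DIV 7 and fixed at DIV 12, with DMSO as negative control.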

The nature of experiment [20]: CCTE_Mundy_HCI_Cortical_NOG_NeuriteLength: CCTE's Neurite Outgrowth Assay in rat cortical cells for Neurite Length, Mundy Lab (AID 2284213).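 Note: neurites imaged about 48 to 50 h after chemical exposure began.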 The procedure, abridged:
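First, rat primary cortical cells were plated and, 2 h later, given test chemical as a 1/10 dilution. Finally, βIII-tubulin immunostaining enabled automated imaging of neurite length.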

A short description of experiment [21]: CCTE_Mundy_HCI_Cortical_Synap_Neur_Matur_NeuriteSpotCountPerNeuron: CCTE's Synaptogenesis and Neurite Maturation Assay in rat cortical cells for Neurite Spot Count per Neuron Count, Mundy Lab (AID 2284215). In outline: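 Read-out: neurite-associated synaptophysin puncta per neuron, imaged by high-content analysis after MAP2, synaptophysin and Hoechst staining. Rat primary cortical cultures, dosed DIV 7 through DIV 12; DMSO served as baseline.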

Experiment [22] in a line: CCTE_Mundy_HCI_Cortical_Synap_Neur_Matur_SynapseCount: CCTE's Synaptogenesis and Neurite Maturation Assay in rat cortical cells for Synapse Count, Mundy Lab (AID 2284218). In outline:
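Read-out: synapse number per neuron, automated high-content imaging of fixed cells immunostained for MAP2 and synaptophysin plus Hoechst nuclei. Rat primary cortical cultures, AraC at DIV 5, chemical dosing DIV 7–12. Positive-direction fit relative to DMSO.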

The nature of experiment [23]: CCTE_Mundy_HCI_hN2_NOG_NeuriteCount: CCTE's Neurite Outgrowth Assay in human hN2 cells for Neurite Count, Mundy Lab (AID 2284219; active = hit-call score of the fitted dose curve at least 0.9, where 1 is the maximum). The procedure, abridged:
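In this morphology assay, hNP1-derived neurons received test chemical 2 h post-plating and were fixed two days later in warm paraformaldehyde/sucrose containing Hoechst 33342. Neurites, labelled by rabbit anti-βIII-tubulin (1:800) and Alexa Fluor-488 (1:500), were counted automatically.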

Experiment [24] in a line: CCTE_Mundy_HCI_hN2_NOG_NeuriteLength: CCTE's Neurite Outgrowth Assay in human hN2 cells for Neurite Length, Mundy Lab (AID 2284220; active = hit-call score of the fitted dose curve at least 0.9, where 1 is the maximum). In outline:
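Using βIII-tubulin immunofluorescence and Hoechst nuclear counterstain, this component quantifies neurite length in hNP1-derived neurons.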

The nature of experiment [25]: CCTE_Mundy_HCI_hN2_NOG_NeuronCount: CCTE's Neurite Outgrowth Assay in human hN2 cells for Neuron Count, Mundy Lab (AID 2284221; active = hit-call score of the fitted dose curve at least 0.9, where 1 is the maximum). The procedure, abridged:
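Read-out is the number of betaIII-tubulin-positive neurons imaged by automated high-content analysis, with DMSO as negative control.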

Experiment [26] can be described thus: CCTE_Mundy_HCI_Cortical_Synap_Neur_Matur_CellBodySpotCount: CCTE's Synaptogenesis and Neurite Maturation Assay in rat cortical cells for Cell Body Spot Count, Mundy Lab (AID 2284223). In outline: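 Read-out: cell body-associated synaptophysin puncta per neuron, imaged after MAP2, synaptophysin and Hoechst staining. Rat cortical cells, AraC DIV 5, chemical dosing DIV 7, fixation DIV 12. Activity fitted in positive direction relative to DMSO baseline.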

Experiment [27] in a line: CCTE_Mundy_HCI_hNP1_Pro_ResponderAvgInten: CCTE's Proliferation Assay in human neuroprogenitor cells, Mundy Lab (AID 2284224; active = hit-call score of the fitted dose curve at least 0.9, where 1 is the maximum;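 note: human neural progenitor cells hNP1 derived from WA09 embryonic stem cells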). The procedure, abridged:
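Human neuroprogenitors (hNP1, WA09 lineage) receive test chemical after 40 to 44 hours of attachment. A four-hour BrdU pulse begins twenty hours later, followed by fixation and high content imaging; signal is referenced to DMSO controls.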

The nature of experiment [28]: CCTE_Mundy_HCI_hNP1_Casp3_7: CCTE's Caspase-Glo 3/7 Assay in human neuroprogenitor cells for Apoptosis, Mundy Lab (AID 2284240). In outline:
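Neuroepithelial-lineage stem cells from WA09 embryonic cells were treated with chemicals after 40–44 h of culture. Twenty-four hours later, caspase-3/7 activation was detected luminescently after a 30 min room-temperature reagent step, with DMSO as baseline.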

Experiment [29] can be described thus: CCTE_Mundy_HCI_Cortical_Synap_Neur_Matur_NeuronCount: CCTE's Synaptogenesis and Neurite Maturation Assay in rat cortical cells for Neuron Count, Mundy Lab (AID 2284242; active = hit-call score of the fitted dose curve at least 0.9, where 1 is the maximum;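 note: hits reduce neuron count versus DMSO baseline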). In outline: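 Rat cortical cultures; AraC DIV 5; chemical dosing + media change DIV 7 to DIV 12 (288.33 h readout). Fix, Hoechst, anti-MAP2/anti-synaptophysin immunostain; HCI neuron count vs DMSO baseline.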

The structures appear in SMILES notation. Records with an inconclusive call do not appear. Active and inactive are the calls of the source. Rule for the calls, unless noted: active = hit-call score of the fitted dose curve at least 0.9, where 1 is the maximum; inactive = score below 0.9.

For the molecule `C=C(C)C(=O)OCC(F)(F)C(F)(F)C(F)(F)C(F)(F)C(F)(F)C(F)(F)C(F)(F)F`, in experiment [1], the outcome was inactive.
`O.O.O.O.O.[Cd+2].[Cd+2].[Cl-].[Cl-].[Cl-].[Cl-]`: the AC50 (commonly the concentration at which the activity in the assay is half-maximal) was 0.227 µM (active) in [2]; 0.316 µM (active) in [3]; 0.362 µM (active) in [4]; 0.188 µM (active) in [5]; 0.812 µM (active) in experiment [6]; 0.375 µM (active) in [7]. In addition, the AC50 in [8] was 0.863 µM (active); in experiment [9], 0.0384 µM (active); in [10], 0.117 µM (active); in [11], 0.295 µM (active); in experiment [12] it was 0.181 µM (active); in experiment [13], 0.226 µM (active). Also, the AC50 in [14] was 0.228 µM (active); in [15], 0.499 µM (active); in [16], 0.458 µM (active); in experiment [17], 0.135 µM (active); in experiment [18], 0.246 µM (active); in experiment [19], 4.37 µM (active). The AC50 in experiment [20] is 30.8 µM (active); in experiment [21], 1.62 µM (active); in experiment [22], 1.67 µM (active); in experiment [23], 30 µM (active); in [24] it was 31.6 µM (active); in experiment [25], 14.1 µM (active). For the same molecule, the AC50 in experiment [28] is 50 µM (active); in [29], 1.24 µM (active). Moreover, the molecule was called inactive in experiment [26] and in [27].
